From article PMC4336329 (PLoS ONE, 2015)
About 14,000 (4.5%) of roughly 310,000 compounds showed an effect of 50% or more. The effect is printed as a negative number. The sample holds strong results, similar compounds and a random draw of the others, so the mix is not that of the screen.

target: human ether-à-go-go-related gene (hERG) potassium channel (human, UniProt Q12809); assay: primary screen, population patch clamp on CHO cells stably expressing hERG; higher = less effect of the substance
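Note: peak tail current of the secondary pulse compared with the same well before compound.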

Sequence of human ether-à-go-go-related gene (hERG) potassium channel (Q12809 whole entry, looked up): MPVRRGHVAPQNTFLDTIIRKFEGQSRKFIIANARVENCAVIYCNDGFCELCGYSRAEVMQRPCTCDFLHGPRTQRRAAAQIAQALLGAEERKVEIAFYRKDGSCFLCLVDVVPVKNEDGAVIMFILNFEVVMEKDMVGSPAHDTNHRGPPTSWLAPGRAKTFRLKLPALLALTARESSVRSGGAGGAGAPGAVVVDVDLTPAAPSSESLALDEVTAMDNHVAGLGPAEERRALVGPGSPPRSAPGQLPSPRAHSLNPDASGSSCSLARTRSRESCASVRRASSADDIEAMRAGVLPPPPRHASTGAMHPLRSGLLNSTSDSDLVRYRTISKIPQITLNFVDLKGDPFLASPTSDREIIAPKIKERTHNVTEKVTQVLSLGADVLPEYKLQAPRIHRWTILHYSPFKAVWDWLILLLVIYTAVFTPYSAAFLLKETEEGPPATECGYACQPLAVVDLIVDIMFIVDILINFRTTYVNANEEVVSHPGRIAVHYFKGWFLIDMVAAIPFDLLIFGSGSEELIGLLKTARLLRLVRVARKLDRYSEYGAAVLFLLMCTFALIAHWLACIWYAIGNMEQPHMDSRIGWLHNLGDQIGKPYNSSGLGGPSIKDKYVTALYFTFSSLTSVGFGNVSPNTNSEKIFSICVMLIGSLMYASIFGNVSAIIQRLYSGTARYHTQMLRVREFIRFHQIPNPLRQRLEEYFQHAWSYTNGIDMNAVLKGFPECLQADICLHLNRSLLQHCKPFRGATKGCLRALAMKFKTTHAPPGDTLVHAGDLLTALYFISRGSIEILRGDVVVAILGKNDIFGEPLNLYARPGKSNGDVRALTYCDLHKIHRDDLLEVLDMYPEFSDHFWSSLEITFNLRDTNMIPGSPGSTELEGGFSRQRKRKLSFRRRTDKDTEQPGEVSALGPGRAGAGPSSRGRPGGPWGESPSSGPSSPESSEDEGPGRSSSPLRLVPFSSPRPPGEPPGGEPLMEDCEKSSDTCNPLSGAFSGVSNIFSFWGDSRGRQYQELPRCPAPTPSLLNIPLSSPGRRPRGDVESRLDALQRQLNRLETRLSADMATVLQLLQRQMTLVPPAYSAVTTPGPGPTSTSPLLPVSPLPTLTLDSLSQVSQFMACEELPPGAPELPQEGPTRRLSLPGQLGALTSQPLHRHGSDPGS

Question: Which “hERG current change (%, negative = inhibition) at 10uM” value does the source give for `Cc1ccccc1Nc1nc(N)nc(CN2CCN(Cc3ccc4c(c3)OCO4)CC2)n1` here?
Answer: -68%

Question: Which “hERG current change (%, negative = inhibition) at 10uM” value does the source give for `CCN(CC)S(=O)(=O)c1cc(NC(=O)CSc2nc3c(cc2C#N)C(=O)CC(C)(C)C3)ccc1C` here?
Answer: 4.51%

Question: Which “hERG current change (%, negative = inhibition) at 10uM” value does the source give for `CCN1CCc2c(C#N)c(N3CCOCC3)nc(NCCO)c2C1` here?
Answer: 11.8%

Question: For `Cl.O=C1CSC(c2ccccc2F)N1CCN1CCCCC1` (stereo not drawn), which “hERG current change (%, negative = inhibition) at 10uM” value is on record?
Answer: -10.6%

Question: How did the “hERG current change (%, negative = inhibition) at 10uM” value turn out when `COc1ccc2[nH]c(O)c(NC(C)=O)c2c1` was run?
Answer: 1.61%

Question: Which “hERG current change (%, negative = inhibition) at 10uM” value does the source give for `Cc1ccc(NC(=O)C2Cc3ccccc3C(=O)O2)cc1` (stereo not drawn) here?
Answer: 13%

Question: How did the “hERG current change (%, negative = inhibition) at 10uM” value turn out when `Cc1ccccc1NC(=O)c1ccc(N/N=C/c2ccccc2O)c([N+](=O)[O-])c1` was run?
Answer: 9.72%

Question: How did the “hERG current change (%, negative = inhibition) at 10uM” value turn out when `CCOC(=O)N1CCN(S(=O)(=O)c2ccc(C(=O)N(CCCN(C)C)c3nc4c(F)cc(F)cc4s3)cc2)CC1.Cl` was run?
Answer: -51.3%

Question: How did the “hERG current change (%, negative = inhibition) at 10uM” value turn out when `Cc1ccc(C(=O)CCC(=O)N2CCN(C(=O)c3ccco3)CC2)cc1` was run?
Answer: -56.2%

Question: `COc1ccc(Cn2cc([N+](=O)[O-])nc2C)cc1[N+](=O)[O-]` was tested. Which “hERG current change (%, negative = inhibition) at 10uM” value did it give?
Answer: -2.26%

Question: `COc1ccc(C(=O)NCc2nnc(SCC(=O)Nc3cccc(OC)c3)o2)cc1` was tested. Which “hERG current change (%, negative = inhibition) at 10uM” value did it give?
Answer: -1.25%

Question: For `CCCCc1cn([C@@H](CCCCN)C(=O)N2CCNCC2)nn1.Cl`, which “hERG current change (%, negative = inhibition) at 10uM” value is on record?
Answer: 18.8%

Question: How did the “hERG current change (%, negative = inhibition) at 10uM” value turn out when `CC(CN1C(C)CCCC1C)OC(=O)c1cccc(F)c1.Cl` (stereo not drawn) was run?
Answer: -13%

Question: How did the “hERG current change (%, negative = inhibition) at 10uM” value turn out when `CC(=O)c1cccc(OCC(O)CNCCOc2ccc(C)cc2)c1` (stereo not drawn) was run?
Answer: -36.5%

Question: How did the “hERG current change (%, negative = inhibition) at 10uM” value turn out when `COc1ccc(-c2nnc(SCC(=O)N3CCOCC3)o2)cc1` was run?
Answer: -1.92%

Question: `Cc1ccc(Cn2c(SCC(=O)N(C)C3CCS(=O)(=O)C3)nc3ccccc3c2=O)cc1` (stereo not drawn) was tested. Which “hERG current change (%, negative = inhibition) at 10uM” value did it give?
Answer: -60.8%

Question: How did the “hERG current change (%, negative = inhibition) at 10uM” value turn out when `CCn1cc(CN2CCC(C(=O)Nc3cccc(-c4cccc(OC)c4)c3)CC2)cn1` was run?
Answer: -49.8%

Question: Which “hERG current change (%, negative = inhibition) at 10uM” value does the source give for `COc1ccc(/C=C(/NC(=O)/C=C/c2ccccc2)C(=O)O)cc1` here?
Answer: 24.9%

Question: Which “hERG current change (%, negative = inhibition) at 10uM” value does the source give for `COc1ccccc1N1CCN(CCCNC(=O)Cn2ncc3c([nH]c4ccccc43)c2=O)CC1` here?
Answer: -68.6%

Question: `CCOc1ccccc1C(=O)N1CCN(C(c2ccccc2)c2ccccc2)CC1` was tested. Which “hERG current change (%, negative = inhibition) at 10uM” value did it give?
Answer: 0.314%

Question: With `Cc1cnc(C(=O)N2CCc3c([nH]c4ccccc34)C2c2ccc(F)cc2)cn1` (stereo not drawn) as the compound, how does the “hERG current change (%, negative = inhibition) at 10uM” value read?
Answer: -39.8%

Question: Which “hERG current change (%, negative = inhibition) at 10uM” value does the source give for `COc1ccccc1OCC(=O)NCC(C)NC(=O)COc1ccccc1OC` (stereo not drawn) here?
Answer: 4.93%

Question: For `Cc1cc(C(C)(C)C)ccc1OCCCCN1CCCC1`, which “hERG current change (%, negative = inhibition) at 10uM” value is on record?
Answer: -40%

Question: Which “hERG current change (%, negative = inhibition) at 10uM” value does the source give for `Cc1cc(F)ccc1NC(=O)c1ccc(NS(=O)(=O)c2cc(C(C)(C)C)ccc2C)cc1` here?
Answer: 0.887%

Question: How did the “hERG current change (%, negative = inhibition) at 10uM” value turn out when `Cc1cc(C)c2sc(N(CCCN(C)C)C(=O)c3ccc(S(=O)(=O)N(C)Cc4ccccc4)cc3)nc2c1.Cl` was run?
Answer: -13.5%

Question: How did the “hERG current change (%, negative = inhibition) at 10uM” value turn out when `O=C(CCCCCn1c(SCc2ccncc2)nc2ccccc2c1=O)NCc1ccco1` was run?
Answer: -86%

Question: How did the “hERG current change (%, negative = inhibition) at 10uM” value turn out when `COc1cccc(CN2CCC(N(CCc3ccccc3)Cc3ccccc3)CC2)c1OC.O=C(O)C(=O)O` was run?
Answer: -60.3%

Question: Which “hERG current change (%, negative = inhibition) at 10uM” value does the source give for `NC(=O)CC(NC(=O)c1ccccc1)c1ccc(NC2CCCC2)c([N+](=O)[O-])c1` (stereo not drawn) here?
Answer: 5.39%

Question: Which “hERG current change (%, negative = inhibition) at 10uM” value does the source give for `CCOc1ccc(C(=O)N2CCN(c3ccccc3)CC2)cc1` here?
Answer: -36.3%

Question: For `CCC(C)(C)C1CCC2(CC1)NC(=O)N(CC(=O)NCCc1c[nH]c3ccccc13)C2=O` (stereo not drawn), which “hERG current change (%, negative = inhibition) at 10uM” value is on record?
Answer: -20.3%

Question: With `COc1cc(C(=O)N/N=C/c2ccc(OC)c(CN3CCN(c4ccc(F)cc4)CC3)c2)ccc1O` as the compound, how does the “hERG current change (%, negative = inhibition) at 10uM” value read?
Answer: -75.3%

Question: How did the “hERG current change (%, negative = inhibition) at 10uM” value turn out when `O=C(CSc1nc2ccccc2c(=O)n1Cc1ccccc1)NCc1ccco1` was run?
Answer: -39.6%

Question: For `O=[N+]([O-])c1ccc(CSc2nc3ncc(Br)cc3[nH]2)cc1`, which “hERG current change (%, negative = inhibition) at 10uM” value is on record?
Answer: 6.04%

Question: With `CCOc1cc(/C=C/c2ccc3cccc([N+](=O)[O-])c3n2)ccc1OCC(=O)N(C)C` as the compound, how does the “hERG current change (%, negative = inhibition) at 10uM” value read?
Answer: -33.4%

Question: For `CC(C)(C)NC(=O)C(c1ccco1)N(C(=O)Cn1nnc(-c2ccc(F)cc2)n1)c1ccccc1` (stereo not drawn), which “hERG current change (%, negative = inhibition) at 10uM” value is on record?
Answer: -17.5%

Question: Which “hERG current change (%, negative = inhibition) at 10uM” value does the source give for `Cc1cc(N/N=C/c2ccco2)c2ccccc2n1` here?
Answer: 16.6%

Question: With `O=C(NC1CCCCCC1)c1ccc(CS(=O)(=O)Cc2ccc(F)cc2)o1` as the compound, how does the “hERG current change (%, negative = inhibition) at 10uM” value read?
Answer: 3.52%

Question: For `COc1cc(Cl)c(C)cc1NC(=O)CSc1nnc(-c2ccccn2)n1Cc1ccco1`, which “hERG current change (%, negative = inhibition) at 10uM” value is on record?
Answer: -29.5%

Question: How did the “hERG current change (%, negative = inhibition) at 10uM” value turn out when `O=C(CCCN1C(=O)c2ccccc2C1=O)NCCCn1ccnc1` was run?
Answer: 13.4%

Question: For `Cc1ccc2nc(SCC(=O)N3CCCC3)nc(=O)n2c1`, which “hERG current change (%, negative = inhibition) at 10uM” value is on record?
Answer: -0.651%

Question: For `COc1ccccc1CN1CCN(C(=O)c2cccc3ccccc23)CC1`, which “hERG current change (%, negative = inhibition) at 10uM” value is on record?
Answer: 3.48%

Question: `CCN(CC)CCN(C(=O)C1=COCCO1)c1nc2cc3c(cc2s1)OCO3.Cl` was tested. Which “hERG current change (%, negative = inhibition) at 10uM” value did it give?
Answer: -72%

Question: Which “hERG current change (%, negative = inhibition) at 10uM” value does the source give for `CC1CN(c2ccc([N+](=O)[O-])cc2C#N)CC(C)O1` (stereo not drawn) here?
Answer: -48.6%

Question: With `O=C(CSc1nnc(COc2ccccc2)o1)c1ccccc1` as the compound, how does the “hERG current change (%, negative = inhibition) at 10uM” value read?
Answer: 1.95%

Question: Which “hERG current change (%, negative = inhibition) at 10uM” value does the source give for `COc1cccc(NS(=O)(=O)c2c(C)n(C)c(=O)n(C)c2=O)c1` here?
Answer: -19.9%
